Data as given in the supplement of paper PMC9262897, “Low-cost anti-mycobacterial drug discovery using engineered E. coli” (Nature Communications, 2022).
Structures can show the parent of a compound that is named as a salt. ± gives the standard deviation of the averaged measurements.

Columns and labels:
Assay in all cases: growth (OD600 after 10 h); higher = more growth (less inhibition)
[1] = system: E. coli TESEC Alr+ wild-type control; details: compound 0.1 mM; raw OD600 reference: median of DMSO wells 0.241, cell-free background 0.041
Description: (§1)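 TESEC Mtb Alr E. coli, or the Alr+ wild-type control, in 384-well plates with Prestwick library compounds at 0.1 mM and 1% DMSO, across arabinose induction levels of 1E3 to 1E7 nM. Growth is read as OD600 after 10 h at 37 °C in triplicate biological replicates.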

E. coli TESEC Mtb Alr [2] = details: compound 0.1 mM
Description: as §1

E. coli TESEC Mtb Asd = details: compound 0.1 mM
Description: (§2)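 TESEC E. coli strains in which the native enzyme is deleted and replaced by arabinose-inducible Mtb Asd, DapB, CysH or TrpD, each grown in its selective medium. Strains were screened against the Prestwick library at 0.1 mM and 1% DMSO in 384-well format at low and high arabinose induction. Growth is read as OD600 after 10 h in triplicate.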

E. coli TESEC Mtb DapB = details: compound 0.1 mM
Description: as §2

E. coli TESEC Mtb Alr [3] = details: compound 0.1 mM; remark: listed apart in the source
Description: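 TESEC Mtb Alr E. coli (ΔaraC ΔtolC ΔentC Δalr ΔdadX, arabinose-inducible Mtb Alr) or the Alr+ wild-type control strain, grown in defined M9-fructose medium without D-alanine in 96-well plates with Prestwick library compounds at 0.1 mM and 1% DMSO. Low Alr induction is 0.1 µM arabinose and high induction is 10 mM arabinose.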

[4] = arabinose 1000 nM, raw OD600 reference: median of DMSO wells 0.294, cell-free background 0.041
[5] = arabinose 10000 nM, raw OD600 reference: median of DMSO wells 0.264, cell-free background 0.041
[6] = arabinose 100000 nM, raw OD600 reference: median of DMSO wells 0.201, cell-free background 0.041
[7] = arabinose 1000000 nM, raw OD600 reference: median of DMSO wells 0.193, cell-free background 0.041
[8] = arabinose 10000000 nM, raw OD600 reference: median of DMSO wells 0.146, cell-free background 0.041
[9] = arabinose induction (level): High, raw OD600 reference: median of DMSO wells 0.331, cell-free background 0.041
[10] = arabinose induction (level): Low, raw OD600 reference: median of DMSO wells 0.417, cell-free background 0.041
[11] = arabinose induction (level): High, raw OD600 reference: median of DMSO wells […], cell-free background 0.041
[12] = arabinose induction (level): Low, raw OD600 reference: median of DMSO wells 0.227, cell-free background 0.041
[13] = arabinose 100 nM, raw OD600 reference: median of DMSO wells 0.413, cell-free background 0.052
[14] = arabinose 10000000 nM, raw OD600 reference: median of DMSO wells […], cell-free background 0.052

Structure (SMILES) | growth [1] | growth (E. coli TESEC Mtb Alr [2]; [4]) | growth (E. coli TESEC Mtb Alr [2]; [5]) | growth (E. coli TESEC Mtb Alr [2]; [6]) | growth (E. coli TESEC Mtb Alr [2]; [7]) | growth (E. coli TESEC Mtb Alr [2]; [8]) | growth (E. coli TESEC Mtb Asd; [9]) | growth (E. coli TESEC Mtb Asd; [10]) | growth (E. coli TESEC Mtb DapB; [11]) | growth (E. coli TESEC Mtb DapB; [12]) | growth (E. coli TESEC Mtb Alr [3]; [13]) | growth (E. coli TESEC Mtb Alr [3]; [14])
COc1cc(NS(=O)(=O)c2ccc(N)cc2)nc(OC)n1 [Sulfadimethoxine] | 0.2298 ± 0.0014 | 0.264 ± 0.011 | 0.177 ± 0.01 | 0.2126 ± 0.0014 | 0.106 ± 0.0049 | 0.139 ± 0.0065 | 0.266 ± 0.0084 | 0.403 ± 0.025 | 0.192 ± 0.0042 | 0.213 ± 0.015 | 0.425 ± 0.0055 | 0.332 ± 0.031
C[N+]1(C)CCC(OC(=O)C(O)(c2ccccc2)C2CCCC2)C1 (centres undefined) [Glycopyrrolate] | 0.223 ± 0.0096 | 0.301 ± 0.0095 | 0.267 ± 0.0065 | 0.185 ± 0.021 | 0.1866 ± 0.001 | 0.138 ± 0.0078 | 0.337 ± 0.055 | 0.425 ± 0.04 | 0.194 ± 0.025 | 0.196 ± 0.011 | 0.408 ± 0.0092 | 0.335 ± 0.014
CCN(CC)CCNC(=O)c1cc(Cl)c(N)cc1OC [Metoclopramide monohydrochloride] | 0.2268 ± 0.0011 | 0.278 ± 0.016 | 0.252 ± 0.017 | 0.195 ± 0.015 | 0.179 ± 0.0077 | 0.144 ± 0.0028 | 0.252 ± 0.015 | 0.485 ± 0.011 | 0.193 ± 0.01 | 0.221 ± 0.018 | 0.409 ± 0.0098 | 0.358 ± 0.0081
CC(=O)Nc1ccc(CC(=O)O)cc1 [Actarit] | 0.2349 ± 0.00093 | 0.291 ± 0.024 | 0.259 ± 0.0053 | 0.198 ± 0.015 | 0.217 ± 0.0053 | 0.136 ± 0.0042 | 0.291 ± 0.009 | 0.311 ± 0.097 | 0.183 ± 0.017 | 0.203 ± 0.025 | 0.412 ± 0.011 | 0.342 ± 0.015
Clc1ccc2c(c1)CCc1cccnc1C2=C1CCNCC1 [Desloratadine] | 0.2 ± 0.015 | 0.211 ± 0.0061 | 0.256 ± 0.0088 | 0.163 ± 0.0094 | 0.153 ± 0.0064 | 0.145 ± 0.0037 | 0.149 ± 0.023 | 0.251 ± 0.026 | 0.216 ± 0.033 | 0.215 ± 0.031 | 0.398 ± 0.0076 | 0.288 ± 0.016
CN/C(=N\CCSCc1nc[nH]c1C)NC#N [Cimetidine] | 0.249 ± 0.0059 | 0.295 ± 0.023 | 0.252 ± 0.0057 | 0.216 ± 0.028 | 0.179 ± 0.00087 | 0.142 ± 0.0033 | 0.376 ± 0.1 | 0.376 ± 0.045 | 0.181 ± 0.012 | 0.206 ± 0.025 | 0.409 ± 0.0072 | 0.337 ± 0.019
COc1ccc(C(=O)NCc2cccnc2)cc1C(=O)NCc1cccnc1 [Picotamide monohydrate] | 0.234 ± 0.013 | 0.264 ± 0.034 | 0.258 ± 0.0067 | 0.189 ± 0.02 | 0.161 ± 0.0041 | 0.132 ± 0.0031 | 0.256 ± 0.042 | 0.41 ± 0.037 | 0.189 ± 0.0065 | 0.228 ± 0.034 | 0.4272 ± 0.0023 | 0.321 ± 0.024
Cc1ccc(C)c(OCCCC(C)(C)C(=O)O)c1 [Gemfibrozil] | 0.2143 ± 0.0012 | 0.258 ± 0.0058 | 0.22 ± 0.0045 | 0.163 ± 0.0097 | 0.153 ± 0.0071 | 0.121 ± 0.0017 | 0.202 ± 0.051 | 0.214 ± 0.0039 | 0.161 ± 0.029 | 0.195 ± 0.055 | 0.354 ± 0.037 | 0.261 ± 0.011
Cc1cn([C@H]2C[C@H](N=[N+]=[N-])[C@@H](CO)O2)c(=O)[nH]c1=O [Zidovudine, AZT] | 0.0935 ± 0.0041 | 0.0804 ± 0.011 | 0.0544 ± 0.0014 | 0.0839 ± 0.0005 | 0.0604 ± 0.0022 | 0.103 ± 0.0045 | 0.1 ± 0.0079 | 0.0819 ± 0.012 | 0.148 ± 0.0088 | 0.0825 ± 0.0056 | 0.166 ± 0.012 | 0.125 ± 0.017
CC[N+](CC)(CC(=O)Nc1c(C)cccc1C)Cc1ccccc1 [Denatonium benzoate] | 0.216 ± 0.0039 | 0.27 ± 0.0093 | 0.254 ± 0.006 | 0.182 ± 0.034 | 0.173 ± 0.014 | 0.132 ± 0.0092 | 0.401 ± 0.018 | 0.46 ± 0.0089 | 0.189 ± 0.015 | 0.224 ± 0.024 | 0.402 ± 0.018 | 0.338 ± 0.02
CN(C)CCCN1c2ccccc2Sc2ccc(Cl)cc21 [Chlorpromazine hydrochloride] | 0.0844 ± 0.00072 | 0.054 ± 0.0094 | 0.04817 ± 5.8e-05 | 0.0531 ± 0.008 | 0.0443 ± 0.00046 | 0.0452 ± 0.00035 | 0.0646 ± 0.0046 | 0.0699 ± 0.0027 | 0.13 ± 0.012 | 0.25 ± 0.08 | 0.425 ± 0.0072 | 0.0848 ± 0.022
O=C(O)CNC(=O)C(CS)Cc1ccccc1 (centres undefined) [Thiorphan] | 0.26 ± 0.0069 | 0.305 ± 0.013 | 0.2568 ± 0.0017 | 0.252 ± 0.037 | 0.172 ± 0.003 | 0.167 ± 0.0089 | 0.3 ± 0.069 | 0.382 ± 0.034 | 0.202 ± 0.019 | 0.236 ± 0.019 | 0.409 ± 0.0074 | 0.348 ± 0.021
Nc1nc(/C(=C/CC(=O)O)C(=O)N[C@@H]2C(=O)N3C(C(=O)O)=CCS[C@H]23)cs1 [Ceftibuten] | 0.146 ± 0.0038 | 0.0633 ± 0.0031 | 0.04393 ± 0.00032 | 0.141 ± 0.012 | 0.138 ± 0.0075 | 0.177 ± 0.004 | 0.158 ± 0.0053 | 0.0769 ± 0.00091 | 0.188 ± 0.021 | 0.231 ± 0.034 | 0.0471 ± 0.00072 | 0.273 ± 0.01
C#C[C@]1(OC(C)=O)CC[C@H]2[C@@H]3CCC4=C[C@@H](OC(C)=O)CC[C@@H]4[C@H]3CC[C@@]21C [Ethynodiol diacetate] | 0.174 ± 0.0051 | 0.233 ± 0.016 | 0.215 ± 0.034 | 0.12 ± 0.0032 | 0.0855 ± 0.0055 | 0.161 ± 0.018 | 0.221 ± 0.012 | 0.358 ± 0.039 | 0.161 ± 0.0063 | 0.165 ± 0.011 | 0.384 ± 0.012 | 0.118 ± 0.019
CCN(CC)C(=O)C1(c2ccccc2)CC1CN (centres undefined) [Milnacipran hydrochloride] | 0.233 ± 0.011 | 0.298 ± 0.0046 | 0.271 ± 0.0097 | 0.202 ± 0.006 | 0.182 ± 0.02 | 0.151 ± 0.0028 | 0.239 ± 0.024 | 0.385 ± 0.033 | 0.203 ± 0.016 | 0.259 ± 0.026 | 0.424 ± 0.014 | 0.322 ± 0.0073
CN1CCN(CCCN2c3ccccc3Sc3ccc(C(F)(F)F)cc32)CC1 [Trifluoperazine dihydrochloride] | 0.0402 | 0.03983 ± 0.00032 | 0.03903 ± 0.00012 | 0.04003 ± 5.8e-05 | 0.03933 ± 5.8e-05 | 0.0403 ± 0.0001 | 0.0513 ± 0.00026 | 0.054 ± 0.0007 | 0.04873 ± 0.00025 | 0.171 ± 0.11 | 0.26 ± 0.19 | 0.0509 ± 0.00026
c1ccc(-c2ccc(C(c3ccccc3)n3ccnc3)cc2)cc1 (centres undefined) [Bifonazole] | 0.048 ± 0.0064 | 0.0456 ± 0.0051 | 0.0548 ± 0.0019 | 0.0516 ± 0.0035 | 0.0499 ± 0.0019 | 0.0504 ± 0.0085 | 0.048 ± 0.00098 | 0.0481 ± 0.0011 | 0.0611 ± 0.0018 | 0.0597 ± 0.0022 | 0.0739 ± 0.015 | 0.0689 ± 0.0074
